Experimental findings from PubChem BioAssay AID504634 (The Scripps Research Institute Molecular Screening Center, 2011) are described below.

The whole screen tested about 340,000 compounds, of which about 280 (0.082%) were called active. The sample holds actives, similar compounds and a random draw of the others, so the mix is not that of the screen. Unmarked numbers belong to inactive results. Cut-off read from the data, not from the text of the source: active = inhibition mostly above about 23% (no sharp cut-off); inactive = mostly below about 18%.

One may read the inhibition as the drop in the measured response relative to a control, in per cent.

In this assay the target is 5-hydroxytryptamine receptor 5A (Homo sapiens) (UniProt P47898). Description: inverse agonism at human 5-HT5A receptor – cell-based, luminescence, full-deck HTS, counter-screen for OPRM1-OPRD1 heterodimer inverse agonist project, primary screen (AID 504634).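 Note: 0% = cells with DMSO and 100% = no-cell wells with DMSO.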 As to conditions: HTR5A cell line, at 9.3 µM, stronger effect = higher value. On the technique in general: The purpose of a counterscreen is to sort out artefacts and off-target activity.
Sequence of 5-hydroxytryptamine receptor 5A (Homo sapiens) (P47898 whole entry, looked up): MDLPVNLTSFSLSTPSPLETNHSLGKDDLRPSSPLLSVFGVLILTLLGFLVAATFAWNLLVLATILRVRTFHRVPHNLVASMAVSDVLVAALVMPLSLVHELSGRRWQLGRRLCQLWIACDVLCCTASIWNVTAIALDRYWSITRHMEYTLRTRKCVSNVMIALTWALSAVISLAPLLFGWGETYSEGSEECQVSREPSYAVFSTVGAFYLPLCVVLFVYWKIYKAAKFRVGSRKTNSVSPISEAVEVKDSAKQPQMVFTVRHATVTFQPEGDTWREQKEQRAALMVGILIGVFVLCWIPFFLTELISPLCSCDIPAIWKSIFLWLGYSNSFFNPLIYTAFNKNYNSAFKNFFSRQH
For `COc1cccc(NC(=O)COC(=O)CCOc2ccccc2OC)c1`, the inhibition was -27.4%.

Take `c1ccc2c(c1)OC1OC2Oc2ccccc21`: the inhibition is 2.1%.

As for `CN1C(CC(=O)Nc2ccc(Br)cc2)c2ccccc2CC1(C)C` (stereo not given), the inhibition was -2.97%.

`CC1(c2nnc(Cc3ccccc3)o2)CC(c2ccccc2F)=NO1` (stereo not given): the inhibition is -30.2%.

On to `Cc1ccc(OCCC(=O)Nc2ccc(S(=O)(=O)Nc3nccs3)cc2)cc1`, for which the inhibition is -6.52%.

As to `Cc1c(CCC(=O)N[C@@H](CC(C)C)C(=O)O)c(=O)oc2c(C)c3oc4c(c3cc12)CCCC4`, the inhibition is 3.6%.

With `Cc1nnc(SCC(=O)N(C(C)C)C(C)C)nc1C`, the inhibition was 7.98%.

As for `CC(OC(=O)c1ccccc1NCCO)C(=O)Nc1ccnn1C(C)C` (stereo not given), the inhibition is -11.8%.

As for `Cc1cc(C)n(-c2ccc(Cl)c(C(=O)O)n2)n1`, the inhibition was 39.8% (active).

In the case of `CCCC1NC(=O)NC(C)=C1C(=O)OCC` (stereo not given), the inhibition was -17.2%.

Turning to `CC[n+]1cc(C)ccc1/C=C/c1ccc(N(C)C)cc1`, the inhibition is 9.17%.

For `Cc1c(-c2ccccc2)cn2c1-c1ccc(C)n1CC2`, the inhibition is -5.32%.

As for `Cc1ccc(S(=O)(=O)C2(S(=O)(=O)c3ccc(C)cc3)CCCC2)cc1`, the inhibition is -9.41%.

Consider `CC(NC(=O)CNC(=O)Cc1cccc2ccccc12)c1ccc(S(N)(=O)=O)cc1` (stereo not given), for which the inhibition is 2.43%.

As to `Cc1noc(C)c1-c1nc(CSc2ccc(Cl)cc2)no1`, the inhibition was -15%.

On to `CC/C(=C\c1ccc(Cl)cc1)c1ccncc1`, for which the inhibition is -7.07%.

With `CC(=O)N(O)CCCCCNC(=O)CCC(=O)N(O)CCCCCNC(=O)CCC(=O)N(O)CCCCCNC(=O)CCC(=O)O`, the inhibition is 2.24%.

As for `COc1cccc(COC(=O)C2CCN(S(=O)(=O)c3cccs3)CC2)c1OC`, the inhibition was -12.6%.

With `Cc1ccc2cc(CN(c3ccc(C)c(C)c3)S(C)(=O)=O)c(=O)[nH]c2c1`, the inhibition is -3.96%.

Consider `CCN(CC(=O)Nc1cc(Cl)ccc1C)C(=O)CSCc1ccc(C)cc1`, for which the inhibition is -29.4%.

`CCNC(=S)N1CCN(S(=O)(=O)c2ccc(Cl)s2)CC1`: the inhibition was 2.35%.

As to `CCCCCCCCc1c(O)nc(-n2[nH]c(C)c(CCO)c2=O)[nH]c1=O`, the inhibition is 23.4% (active).

For `Cc1cccc(N2CC(C)Cn3c2nc2c3c(=O)n(CC(=O)OCc3ccccc3)c(=O)n2C)c1` (stereo not given), the inhibition was -8.01%.

`NS(=O)(=O)c1ccc(CCNC(=O)c2nc(CS(=O)(=O)c3ccc(Cl)cc3)no2)cc1`: the inhibition is -12.4%.

On to `COc1ccc2oc(C(=O)N(CC(C)C)C3CCS(=O)(=O)C3)c(C)c2c1` (stereo not given), for which the inhibition was 5.04%.

Take `CC1CCCN(c2ccc(C(=O)NCCc3ccccc3)cn2)C1` (stereo not given): the inhibition is -15.3%.

Turning to `COc1cc(C(=S)N2CCOCC2)cc(OC)c1OC(=O)c1ccc([N+](=O)[O-])cc1[N+](=O)[O-]`, the inhibition was -0.97%.

On to `COc1cc(N2CCCC2)c(OC)cc1/C=C(/C#N)c1cccc(Br)c1`, for which the inhibition is 0.8%.

In the case of `NS(=O)(=O)c1ccc(CCNC(=O)c2ccc(Cl)c(S(=O)(=O)N3CCCCCC3)c2)cc1`, the inhibition is -7.96%.

For `Nc1scc(-c2ccncc2)c1Cl`, the inhibition is 4.78%.

Turning to `N#CC1(C#N)C(C(=O)C23CC4CC(CC(C4)C2)C3)C12CCOCC2` (stereo not given), the inhibition is 20.3%.

As to `CC(C)OC(=O)Cn1nc(C(F)(F)F)c2c1CCCC2`, the inhibition was -22%.

Regarding `CCCCCc1c(C)nc(N2CCN(Cc3ccc4c(c3)OCO4)CC2)[nH]c1=O`, the inhibition was -8.1%.

In the case of `CCCC(=O)N1CCN(c2nnc(-c3ccc(C)cc3)c3ccccc23)CC1`, the inhibition is -8.96%.

For the compound `COc1ccc(S(=O)(=O)N2CCSCC2)cc1`, the inhibition is 16.4%.

Consider `COCc1cc(=O)[nH]c(SC)n1`, for which the inhibition is -5.28%.

Consider `CSc1cccc(NC(=O)C2CCCN2S(=O)(=O)c2ccc3c(c2)CCC(=O)N3)c1` (stereo not given), for which the inhibition is -6.95%.

With `COc1ccc(N2CC(C)Cn3c2nc2c3c(=O)n(Cc3ccccc3F)c(=O)n2C)c(OC)c1` (stereo not given), the inhibition is 6.23%.

On to `O=C(NCc1ccncc1)C1CCN(C(=O)c2cccc(Cl)c2)CC1`, for which the inhibition was -13.3%.

As to `COC(=O)C1CCCCN1C(=O)c1ccc(OC2CCN(C(C)=O)CC2)c(OC)c1` (stereo not given), the inhibition is -12.2%.

As to `Cn1cnc(C(F)(F)F)c1-c1ccc([N+](=O)[O-])cc1`, the inhibition is 8.1%.

`COc1ccc2[nH]c3c(c2c1)CCN1C(=O)C(CC(=O)NCCc2ccccn2)C[C@H](C(=O)N2CCOCC2)[C@@]31C` (stereo not given in full): the inhibition is 2.62%.

On to `CCc1c(SCCC(=O)O)nc2ccccc2c1C`, for which the inhibition is -56.3%.

Take `COc1ccc(CN2CCCC(C(=O)N3CCCCC3)C2)cc1` (stereo not given): the inhibition was -7.55%.

As to `C=CCNC(=O)C1CC=CCC1C(=O)O` (stereo not given), the inhibition was 19.4%.

Take `O=C(/C=C/c1ccc(Cl)c([N+](=O)[O-])c1)c1ccc(O)cc1`: the inhibition is 25.2% (active).

With `COc1cc(C)nc(N2CCCC(C(=O)NCC(C)C)C2)n1` (stereo not given), the inhibition is -13.9%.

In the case of `CCc1ccc(OCC(=O)N(Cc2ccccc2)C2CCS(=O)(=O)C2)cc1` (stereo not given), the inhibition was 9.5%.

As to `COC(=O)c1ccc(NC(=S)NN2CCOCC2)cc1`, the inhibition is 13.4%.

On to `COc1ccc(N/N=C2/CCCCC2=O)cc1`, for which the inhibition was -17.4%.

`Cc1ccc(C(=O)OCC(=O)N2CC(C)CC(C)C2)cc1S(=O)(=O)N1CCCCC1` (stereo not given): the inhibition was 11%.

`O=C1C(Cc2ccc(O)cc2)NC(=S)N1Cc1ccccc1` (stereo not given): the inhibition is -7.4%.

For the compound `CS(=O)(=O)N(CC(=O)Nc1ccc(F)cc1F)c1cccc([N+](=O)[O-])c1`, the inhibition was 14.4%.

Take `CCOc1ccc(S(=O)(=O)Nc2cccc(C(=O)NCC3(N4CCCCC4)CCCCC3)c2)cc1`: the inhibition is -7.44%.

`O=C(CSc1nnc(Nc2ccccc2F)s1)NC1CCCC1`: the inhibition was -11.3%.

Turning to `O=C(NCCS(=O)(=O)N1CCN(c2ccc(F)cc2)CC1)c1ccc2c(c1)OCO2`, the inhibition is 9.72%.

Turning to `CC(C)Cn1cnc2c1c(=O)n(CC(O)c1ccccc1)c(=O)n2CC(C)C` (stereo not given), the inhibition is -27.9%.

As for `Cc1ccc(C(=O)NCC(=O)NC2CC2)cc1`, the inhibition is 4.21%.

For the compound `CC(NC(=O)c1cccc2ccccc12)c1ccc2c(c1)CCCC2` (stereo not given), the inhibition was -1.12%.

`CCCS(=O)(=O)N1CCN(C(=O)c2cccs2)CC1`: the inhibition was -3.26%.

Turning to `CCOc1ccc(C(=O)NC(=S)Nc2ccc(N3CCOCC3)c(Cl)c2)cc1[N+](=O)[O-]`, the inhibition was 30.9%.

Consider `CCn1c(=O)n(CC)c2cc(N3CCCC3)c(NC(=O)c3ccccc3Br)cc21`, for which the inhibition is 10.1%.

Turning to `Cc1c(C(=O)NCCN2C(=O)S/C(=C\c3cccs3)C2=O)cccc1[N+](=O)[O-]`, the inhibition is -12.1%.

With `Cc1[nH]c2ccccc2c1C(=O)COC(=O)c1c(-c2ccccc2)noc1C`, the inhibition is -12.9%.

`O=c1nc(NO)ccn1C1CCCO1` (stereo not given): the inhibition was 1.3%.

`CN(C)c1ccc(/C=C/C(=O)c2ccc(O)cc2)cc1[N+](=O)[O-]`: the inhibition was 5.01%.

As for `CN(C(=O)CSc1nnc(Nc2ccccc2)s1)C1CCS(=O)(=O)C1` (stereo not given), the inhibition was 16.5%.

In the case of `C=C1CCN([C@@H](Cc2ccccc2)C(=O)N2CCOCC2)S(=O)(=O)c2ccccc21`, the inhibition is -14.5%.

`O=C(NC(=S)Nc1cc(C(F)(F)F)ccc1N1CCOCC1)c1ccc(-c2cccc(Cl)c2)o1`: the inhibition was 12.2%.

For `O=C(NNc1cc(Cl)cc(Cl)c1)c1c(F)cccc1Cl`, the inhibition is 5.05%.

Consider `COc1ccc(/C=C/C(=O)c2cc(Br)ccc(=O)c2O)cc1`, for which the inhibition is -37%.

On to `O=C(CC1C(=O)NCCN1Cc1ccc(-c2ccccc2)cc1)NCc1ccncc1` (stereo not given), for which the inhibition is -12.3%.

For `Cc1c(CNCCc2ccccc2)c(C(=O)O)c(C)n1-c1ccccc1`, the inhibition was 10.6%.

In the case of `Cc1cc(C(=O)COc2ccccc2[N+](=O)[O-])c(C)n1-c1cccc(S(=O)(=O)N2CCOCC2)c1`, the inhibition is -23.2%.

On to `CCOC(=O)NC(=O)C(=CNc1cccc(OC)c1)C(=O)NC(=O)OCC`, for which the inhibition was 34% (active).

Regarding `COc1ccc(/C=N/OCc2ccccc2C#N)c(OC)c1`, the inhibition is -3.2%.

For `Cc1ccc(NC(=O)CSc2nc(=O)n(CCN(C)C)c3c2CCCC3)c(C)c1`, the inhibition was 8.38%.

Take `CCn1c(SCC(=O)N(C)C2CCS(=O)(=O)C2)nnc1-c1cccs1` (stereo not given): the inhibition was -22.6%.

Take `CCC(C(=O)OC)n1cnc2scc(-c3ccc(C)cc3)c2c1=O` (stereo not given): the inhibition is 18%.

Regarding `CC(C)CCNC(=O)C(C)N(C(=O)Cn1nnc(-c2ccc(F)cc2)n1)C1CCCC1` (stereo not given), the inhibition is -27.5%.

On to `O=C(Cc1ccccn1)c1ccc(O)cc1O`, for which the inhibition is 12.8%.

Regarding `C=CCn1c(SCC(=O)NC(=O)Cc2ccccc2)nc2ccccc2c1=O`, the inhibition was 4.86%.

For `COc1ccc(N2C(=O)C(CC(=O)Nc3ccc(F)cc3)N(CCc3cccs3)C2=O)cc1` (stereo not given), the inhibition is 6.13%.

In the case of `CSCCC(NC(=O)COc1ccccc1)C(=O)OCCOc1ccc(Br)cc1` (stereo not given), the inhibition is -4.54%.

Regarding `COc1cc(CCC(=O)Nc2ccncc2Cl)cc(OC)c1OC`, the inhibition is 6.7%.

Take `Cn1c(N)c(C(=O)COC(=O)c2cnc(Cl)c(Cl)c2)c(=O)n(C)c1=O`: the inhibition was 13.4%.

With `O=C1CC(C(=O)O)NC(=S)N1` (stereo not given), the inhibition was -5.32%.

Turning to `CCOc1ccc(NC(=O)CC(Cc2ccc(Cl)cc2)C(=O)O)cc1` (stereo not given), the inhibition was 11.4%.

On to `CCCCN(C(=O)c1cccc(N2C(=O)c3ccccc3C2=O)c1)c1c(N)n(CCCC)c(=O)[nH]c1=O`, for which the inhibition is -1.54%.

Turning to `O=C(Nc1ccc2c(c1)C(=O)OC2)Nc1cccc2ccccc12`, the inhibition is -14.2%.
